Records with an inconclusive call do not appear. Unless noted, calls follow the shape of the dose curve; as a rule, active = well fitted curve in either direction with a large enough effect (not every such curve was filed as active); inconclusive = small, poorly fitted or top-dose-only effect, or another doubt; inactive = flat fitted curve, though single readings scatter.
Key:
[1] = AP1 Signaling Pathway (AID 357); details: ME-180 AP-1-bla reporter, EGF-induced, beta-lactamase ratio, 5 h; at 17.2 µM (top of the series) unless noted;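 also: ME-180 reporter cells stimulated with EGF at its EC50 level; % is scaled to controls: 0 for no effect and ±100 for the full control effect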
In short: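 AP-1-bla ME-180 cells, Opti-MEM + 0.5% dialyzed FBS, plated overnight 37 °C. Cpd titration + EC50 EGF, 5 h 37 °C. CCF4 2.5 h RT; ex 405, em 460/530 ratio → %activity, AC50.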

[2] = NFAT Signaling Pathway (AID 444); details: Jurkat NFAT-bla M1, carbachol, beta-lactamase ratio, 5 h; at 17.2 µM (top of the series) unless noted;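 also: carbachol stimulus at about its EC50 of 1 µM final; % is scaled to controls: 0 for no effect and ±100 for the full control effect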
In short: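 Jurkat cells carrying an NFAT-driven β-lactamase reporter and co-transfected muscarinic M1 receptor were treated with compound plus carbachol (1 uM final, an EC50 level) for 5 h at 37 °C. CCF4 loading followed for 1 h at RT; 460/530 nm ratio gave %activity.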

[3] = Stat Signaling Pathway (AID 446); details: ME-180 (cervical carcinoma) SIE beta-lactamase reporter, IL-6 stimulated, 5 h; at 17.2 µM (top of the series) unless noted;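 also: ME-180 cervical cancer cells given 40 pM IL-6 alongside compound; SIE-controlled beta-lactamase reporter measured as 460/530 nm FRET emission ratio; % is scaled to controls: 0 for no effect and ±100 for the full control effect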
In short: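 Overnight-plated ME-180 cells bearing a STAT Inducible Element beta-lactamase reporter; 5 h co-exposure to compound and 40 pM IL-6; values normalized to 300 pM IL-6 and 125 nM JAK inhibitor controls.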

[4] = biological target: Glucocorticoid receptor (Homo sapiens) (UniProt P04150); test: GR-GFP Redistribution (AID 450;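 active = compounds whose dose series gives a full or clear partial fitted curve of increased nuclear translocation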; also: potency is read from the fitted curve at half-maximal effect)
Glucocorticoid receptor (Homo sapiens), sequence (P04150 whole entry, looked up): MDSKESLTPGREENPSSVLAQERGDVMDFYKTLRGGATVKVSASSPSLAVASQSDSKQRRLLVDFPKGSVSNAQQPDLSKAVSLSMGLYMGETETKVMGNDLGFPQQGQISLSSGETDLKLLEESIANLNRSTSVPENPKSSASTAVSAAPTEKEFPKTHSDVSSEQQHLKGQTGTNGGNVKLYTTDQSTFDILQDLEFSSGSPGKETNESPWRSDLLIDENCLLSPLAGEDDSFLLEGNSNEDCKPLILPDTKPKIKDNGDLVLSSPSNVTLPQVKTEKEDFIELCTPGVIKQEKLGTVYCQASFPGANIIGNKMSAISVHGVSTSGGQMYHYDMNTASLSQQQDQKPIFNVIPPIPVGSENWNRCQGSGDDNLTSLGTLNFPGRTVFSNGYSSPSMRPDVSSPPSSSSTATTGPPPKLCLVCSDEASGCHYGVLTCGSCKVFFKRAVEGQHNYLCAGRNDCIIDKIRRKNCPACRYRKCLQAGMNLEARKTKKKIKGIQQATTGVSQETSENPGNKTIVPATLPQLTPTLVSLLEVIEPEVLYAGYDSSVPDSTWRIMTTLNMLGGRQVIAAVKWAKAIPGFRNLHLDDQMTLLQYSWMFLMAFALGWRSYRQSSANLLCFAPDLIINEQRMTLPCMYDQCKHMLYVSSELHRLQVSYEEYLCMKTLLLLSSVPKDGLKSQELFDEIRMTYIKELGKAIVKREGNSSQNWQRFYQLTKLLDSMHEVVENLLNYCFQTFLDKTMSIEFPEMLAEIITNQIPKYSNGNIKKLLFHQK

Cc1c(C(=O)O)sc(=S)n1-c1ccccc1
inactive: activity change, negative = inhibition [1] 11% | activity change, negative = inhibition [2] 2.74% | activity, negative = inhibition [3] 4.36% | Potency [4] > 20.6 µM

CSc1nc(N)nc(SCC(=O)CC(=O)OC(C)C)c1C#N
inactive: activity change, negative = inhibition [1] -2.75% | activity change, negative = inhibition [2] 5.87% | activity, negative = inhibition [3] -1.28% | Potency [4] > 20.6 µM

COc1ccccc1NC(=O)CSc1nnc(-c2ccc(NC(C)=O)cc2)n1C
inactive: activity change, negative = inhibition [1] -3.49% | activity change, negative = inhibition [2] -2.99% | activity, negative = inhibition [3] -0.879% | Potency [4] > 20.6 µM

Oc1ccc(C=Nc2ccc3ncccc3c2)c(O)c1
inactive: activity change, negative = inhibition [1] 26.2% | activity change, negative = inhibition [2] -26.8% | activity, negative = inhibition [3] 13.2% | Potency [4] > 20.6 µM

COc1ccc(C2CC(=O)c3sc(N)nc3C2)cc1 (stereo unspecified)
inactive: activity change, negative = inhibition [1] -9.21% | activity change, negative = inhibition [2] 5.45% | activity, negative = inhibition [3] 3.6% | Potency [4] > 20.6 µM

CN1CCN(c2ncnc3c2[nH]c2ccc(F)cc23)CC1
inactive: activity change, negative = inhibition [1] 7.75% | activity change, negative = inhibition [2] -5.03% | activity, negative = inhibition [3] 11.7% | Potency [4] > 20.6 µM

Cc1ccc(N(CC(=O)O)C2SC(=O)NC2=O)cc1 (stereo unspecified)
inactive: activity change, negative = inhibition [1] 12.3% | activity change, negative = inhibition [2] 0.868% | activity, negative = inhibition [3] 6.57% | Potency [4] > 20.6 µM

COc1cccc(OC)c1C(=O)Nc1nc2ccc(S(C)(=O)=O)cc2s1
inactive: activity change, negative = inhibition [1] -25.1% | activity change, negative = inhibition [2] 21% | activity, negative = inhibition [3] -10.6% | Potency [4] > 20.6 µM

CC1(C)CC(=O)C=C(NCCO)C1
inactive: activity change, negative = inhibition [1] 20.8% | activity change, negative = inhibition [2] 2.7% | activity, negative = inhibition [3] 12.6% | Potency [4] > 20.6 µM

Clc1ccc(COc2ccccn2)c(Cl)c1
inactive: activity change, negative = inhibition [1] 10% | activity change, negative = inhibition [2] -8.68% | activity, negative = inhibition [3] 15.3% | Potency [4] > 20.6 µM

Cc1ccc(N2CN=c3s/c(=C\c4cccnc4)c(=O)n3C2)cc1
inactive: activity change, negative = inhibition [1] -7.29% | activity change, negative = inhibition [2] -22.3% | activity, negative = inhibition [3] -5.47% | Potency [4] > 20.6 µM

N#Cc1nc(-c2ccc(F)cc2)oc1N1CCCC1
inactive: activity change, negative = inhibition [1] 0.0908% | activity change, negative = inhibition [2] -1.86% | activity, negative = inhibition [3] -3.18% | Potency [4] > 20.6 µM

Cc1ccc(-c2nnc(OCCN3CCOCC3)c3ccccc23)cc1
inactive: activity change, negative = inhibition [1] -9.96% | activity change, negative = inhibition [2] 5.38% | activity, negative = inhibition [3] -1.56% | Potency [4] > 20.6 µM

COc1ccc2c(c1)C1(C)CC(C)(C)N2C(=O)N1c1ccccc1 (stereo unspecified)
inactive: activity change, negative = inhibition [1] -24.6% | activity change, negative = inhibition [2] 24.8% | activity, negative = inhibition [3] -17.2% | Potency [4] > 20.6 µM

CC(=Nc1ccc(C)c(C)c1)C1=C(O)CCC1=O
inactive: activity change, negative = inhibition [1] 13.3% | activity change, negative = inhibition [2] -8.58% | activity, negative = inhibition [3] 24.8% | Potency [4] > 20.6 µM

COc1ccc(/C(O)=C2/C(=O)C(=O)N(CCN3CCOCC3)C2c2cccnc2)cc1OC (stereo unspecified)
inactive: activity change, negative = inhibition [1] -2.7% | activity change, negative = inhibition [2] 7.11% | activity, negative = inhibition [3] 6.33% | Potency [4] > 20.6 µM

CC1CN(C2CCN(C(=O)COc3ccccc3)CC2)CC(C)O1 (stereo unspecified)
inactive: activity change, negative = inhibition [1] -6.79% | activity change, negative = inhibition [2] -12.5% | activity, negative = inhibition [3] -1.27% | Potency [4] > 20.6 µM

OC1CN=C2Sc3ccccc3N2C1 (stereo unspecified)
inactive: activity change, negative = inhibition [1] 1.76% | activity change, negative = inhibition [2] -2.78% | activity, negative = inhibition [3] -3.59% | Potency [4] > 20.6 µM

O=C(C1=C(O)C(=O)N(CCCN2CCOCC2)C1c1ccccn1)c1cc2ccccc2o1 (stereo unspecified)
inactive: activity change, negative = inhibition [1] 0.283% | activity change, negative = inhibition [2] 1.99% | activity, negative = inhibition [3] -5.61% | Potency [4] > 20.6 µM

From PubChem BioAssay (NCATS)
